# Results as given in PMC4336329 (PLoS ONE, 2015).
# The campaign covered roughly 310,000 compounds. About 2,200 (0.71%) showed an effect of 50% or more. The effect is printed as a negative number. The full list was thinned out, with strong results kept by preference.
# Biological target: human ether-à-go-go-related gene (hERG) potassium channel (human, UniProt Q12809)
# Test: primary screen, population patch clamp on CHO cells stably expressing hERG; higher = less effect of the substance
# human ether-à-go-go-related gene (hERG) potassium channel, sequence (Q12809 whole entry, looked up): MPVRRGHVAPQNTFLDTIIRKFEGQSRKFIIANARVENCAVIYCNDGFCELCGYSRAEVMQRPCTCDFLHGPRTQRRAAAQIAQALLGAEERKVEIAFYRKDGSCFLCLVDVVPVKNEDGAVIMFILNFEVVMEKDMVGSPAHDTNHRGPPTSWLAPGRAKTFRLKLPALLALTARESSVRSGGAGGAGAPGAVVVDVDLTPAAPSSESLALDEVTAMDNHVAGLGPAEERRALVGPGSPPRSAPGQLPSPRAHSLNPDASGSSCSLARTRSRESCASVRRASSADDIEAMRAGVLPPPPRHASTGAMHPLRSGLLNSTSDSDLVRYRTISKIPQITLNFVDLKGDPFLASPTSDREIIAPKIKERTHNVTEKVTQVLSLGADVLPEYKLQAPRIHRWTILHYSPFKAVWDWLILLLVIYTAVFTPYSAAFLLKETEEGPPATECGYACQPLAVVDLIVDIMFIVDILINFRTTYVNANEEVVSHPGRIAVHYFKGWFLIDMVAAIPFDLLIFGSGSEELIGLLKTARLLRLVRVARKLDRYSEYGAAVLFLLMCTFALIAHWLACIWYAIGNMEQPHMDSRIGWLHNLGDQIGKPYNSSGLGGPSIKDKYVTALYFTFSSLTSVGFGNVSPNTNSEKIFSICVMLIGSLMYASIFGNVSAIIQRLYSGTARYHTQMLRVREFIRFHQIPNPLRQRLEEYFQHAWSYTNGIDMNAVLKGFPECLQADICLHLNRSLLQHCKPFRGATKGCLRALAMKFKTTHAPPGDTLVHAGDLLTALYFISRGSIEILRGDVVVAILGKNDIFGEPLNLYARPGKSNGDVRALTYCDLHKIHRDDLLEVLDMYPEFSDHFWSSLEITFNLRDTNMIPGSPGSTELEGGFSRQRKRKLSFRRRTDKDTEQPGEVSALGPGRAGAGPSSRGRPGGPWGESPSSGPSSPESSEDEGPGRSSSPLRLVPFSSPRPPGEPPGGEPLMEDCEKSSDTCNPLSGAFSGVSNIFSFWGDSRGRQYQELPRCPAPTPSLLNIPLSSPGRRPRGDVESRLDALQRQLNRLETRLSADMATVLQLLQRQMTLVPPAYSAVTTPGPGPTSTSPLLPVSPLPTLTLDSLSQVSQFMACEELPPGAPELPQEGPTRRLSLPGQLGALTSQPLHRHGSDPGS
row,SMILES,"hERG current change (%, negative = inhibition) at 1uM"
1,COC(=O)c1ccc(C)c(NC(=O)c2ccc(Cl)c([N+](=O)[O-])c2)c1,5.94%
2,O=C(Nc1cccc(Cl)c1N1CCCC1)c1ccc(Br)o1,-5.81%
3,O=C(c1ccc(F)cc1)C1CCN(Cc2cn[nH]c2-c2ccc(F)cc2)CC1,-78.9%
4,Cc1cccn2c(=O)c3cc(C(=O)NC4CCCC4)c(=N)n(Cc4ccc(F)cc4)c3nc12,-19.4%
5,CCCCCCN1C2=NCCCN2c2ccccc21.Cl,-73.7%
6,COCCNC(=S)N/N=C/c1ccc([N+](=O)[O-])cc1,12%
7,CC(=O)c1ccc(S(=O)(=O)N2CCCC(N(C)CCc3ccccn3)C2)cc1 (stereo not drawn),-44.4%
8,NS(=O)(=O)c1ccc(CCNC(=O)CN2CCN(Cc3cccc4ccccc34)CC2)cc1,8.33%
9,Cc1ccccc1N1CCN(S(=O)(=O)c2ccccc2)CC1,5.62%
10,Cc1ccccc1OCCN=Cc1c(O)n(C)c(=O)n(C)c1=O,10.2%
11,CC(Oc1cc2oc(=O)c3c(c2cc1Cl)CCC3)C(=O)NCCCN1CCOCC1 (stereo not drawn),13.3%
12,CCOC(=O)c1c(C)[nH]c(C)c1S(=O)(=O)NCC1CCN(Cc2ccccc2F)CC1,8.12%
13,O=C(CNCCCO)Nc1cc(C(F)(F)F)cc(NC(=O)CNCCCO)c1Cl,9.02%
14,O=C(c1ccc(-n2cccc2)cc1)N1CCN(Cc2ccccc2)CC1,-59.9%
15,Cn1c(=O)c2c(nc(NC3CCCCC3)n2CC(=O)C23CC4CC(CC(C4)C2)C3)n(C)c1=O,15.4%
16,COc1ccccc1C(=O)Nc1ccnn1C1CCN(Cc2csc(C(C)=O)c2)CC1,-50.9%
17,OCCNc1c2ccccc2nc2ccccc12,-3.35%
18,O=C1CCN(Cc2ccccc2)CCN1[C@H](CSc1ccccc1)c1ccccc1,2.25%
19,O=C(Nc1ccc(NC(=O)c2cccs2)cc1)c1cccnc1,13.4%
20,CCC(C)(C)c1ccc(OCCCC[n+]2ccccc2)c(C(C)(C)CC)c1.[Br-],-28.5%
21,C/C(=N\O)c1ccc2c(c1)CC(C)O2 (stereo not drawn),13.6%
22,Cc1nc(SCC(=O)NC2CCCC2)[nH]c(=O)c1C,6.4%
23,Cc1nc(COc2ccc(C(=O)NCc3ccccc3CN3CCCCC3)cc2)cs1,-10.6%

row,SMILES,"hERG current change (%, negative = inhibition) at 1uM"
1,O=C(Oc1ccc(C(=S)N2CCOCC2)cc1)c1ccccc1,28.6%
2,CCCCN(CCCC)CC(O)COc1ccccc1Br.Cl (stereo not drawn),1.61%
3,Cn1c(CSCc2ccc(F)cc2)n[nH]c1=S,13.6%
4,COC(=O)c1cc2ccsc2n1CC(=O)Nc1ccc(N(C)C)cc1,5.25%
5,COc1cccc(-c2cc(CC3(O)CCN(CCCc4ccccc4)CC3)on2)c1,-39.3%
6,CCCCN(Cc1ccccc1)C1CCN(Cc2ccccc2)CC1,-14.5%
7,CCN(CC)CCOc1nnc(-c2ccc(OC)cc2)c2ccccc12,-25.1%
8,COc1ccccc1C(=O)Nc1nnc(S(=O)(=O)N2CCC(C)CC2)s1,12.4%
9,CCCN1CCC[C@@H]2Cc3nc(N)ncc3C[C@H]21.Cl,8.86%
10,CCOc1ccc(NC(=O)CC2C(=O)N(c3cccc(OC)c3)C(=O)N2CCOC)cc1 (stereo not drawn),3.67%
11,CN1C2C=C(N(CCc3ccccc3)C(=O)c3ccc(Cl)cc3)CC1CC2.Cl (stereo not drawn),-19.7%
12,CN(Cc1ccccc1)S(=O)(=O)c1cc2c3c(c1)CCN3C(=O)CC2,6.98%
13,COc1ccc(-c2[nH]c(-c3ccc(C)cc3)nc2SCC(=O)Nc2nccs2)cc1,21.6%
14,CCN(CCCNC(=O)Cn1ncc2c([nH]c3ccccc32)c1=O)Cc1ccccc1,-2.84%
15,Cc1ccc(NC(=O)C(C)Sc2nnc(-c3cccnc3)n2-c2ccccc2)cc1 (stereo not drawn),-86.2%
16,COc1cc(O)c(C(CCN2CCCC2)c2ccc3c(c2)OCO3)c(OC)c1 (stereo not drawn),-41.5%
17,CCOc1ccc(Br)cc1C1C(C(=O)OC)=C(N)Oc2cc(N(C)C)ccc21 (stereo not drawn),16.6%
18,C=CCn1c(=N)c(C(=O)NCCCOC)cc2c(=O)n3cccc(C)c3nc21,-64.2%
19,CCOC(=O)c1cnc2ccc(OCC)cc2c1NCc1cccnc1.Cl,-75.3%
20,COc1ccc(C(=O)NCC(=O)OCc2ccc(F)cc2Cl)cc1OC,11.2%
21,N=C(N)Cc1ccccc1Sc1ccccc1.O=C(O)/C=C\C(=O)O,5.87%
22,COc1cc(C(=S)N2CCOCC2)cc(OC)c1OC(=O)c1ccc([N+](=O)[O-])cc1[N+](=O)[O-],5.28%
